According to the supplement of paper PMC11732987, “Enantioselective OTUD7B fragment discovery through chemoproteomics screening and high-throughput optimisation” (Communications Chemistry, 2025):

Tests used:
Assay in all cases: log2 ratio of Biotin-Ahx-Ub-VS probe labelling (fragment/DMSO); higher = less target engagement (more negative = stronger competition), active = hit call of the paper (q ≤ 0.05, log2 ratio ≤ -1)
Details in all cases: compound concentration: 200 uM; treatment time: 3 h
[1] = target: T1, USP19 (UniProt O94966)
T1 sequence (whole entry): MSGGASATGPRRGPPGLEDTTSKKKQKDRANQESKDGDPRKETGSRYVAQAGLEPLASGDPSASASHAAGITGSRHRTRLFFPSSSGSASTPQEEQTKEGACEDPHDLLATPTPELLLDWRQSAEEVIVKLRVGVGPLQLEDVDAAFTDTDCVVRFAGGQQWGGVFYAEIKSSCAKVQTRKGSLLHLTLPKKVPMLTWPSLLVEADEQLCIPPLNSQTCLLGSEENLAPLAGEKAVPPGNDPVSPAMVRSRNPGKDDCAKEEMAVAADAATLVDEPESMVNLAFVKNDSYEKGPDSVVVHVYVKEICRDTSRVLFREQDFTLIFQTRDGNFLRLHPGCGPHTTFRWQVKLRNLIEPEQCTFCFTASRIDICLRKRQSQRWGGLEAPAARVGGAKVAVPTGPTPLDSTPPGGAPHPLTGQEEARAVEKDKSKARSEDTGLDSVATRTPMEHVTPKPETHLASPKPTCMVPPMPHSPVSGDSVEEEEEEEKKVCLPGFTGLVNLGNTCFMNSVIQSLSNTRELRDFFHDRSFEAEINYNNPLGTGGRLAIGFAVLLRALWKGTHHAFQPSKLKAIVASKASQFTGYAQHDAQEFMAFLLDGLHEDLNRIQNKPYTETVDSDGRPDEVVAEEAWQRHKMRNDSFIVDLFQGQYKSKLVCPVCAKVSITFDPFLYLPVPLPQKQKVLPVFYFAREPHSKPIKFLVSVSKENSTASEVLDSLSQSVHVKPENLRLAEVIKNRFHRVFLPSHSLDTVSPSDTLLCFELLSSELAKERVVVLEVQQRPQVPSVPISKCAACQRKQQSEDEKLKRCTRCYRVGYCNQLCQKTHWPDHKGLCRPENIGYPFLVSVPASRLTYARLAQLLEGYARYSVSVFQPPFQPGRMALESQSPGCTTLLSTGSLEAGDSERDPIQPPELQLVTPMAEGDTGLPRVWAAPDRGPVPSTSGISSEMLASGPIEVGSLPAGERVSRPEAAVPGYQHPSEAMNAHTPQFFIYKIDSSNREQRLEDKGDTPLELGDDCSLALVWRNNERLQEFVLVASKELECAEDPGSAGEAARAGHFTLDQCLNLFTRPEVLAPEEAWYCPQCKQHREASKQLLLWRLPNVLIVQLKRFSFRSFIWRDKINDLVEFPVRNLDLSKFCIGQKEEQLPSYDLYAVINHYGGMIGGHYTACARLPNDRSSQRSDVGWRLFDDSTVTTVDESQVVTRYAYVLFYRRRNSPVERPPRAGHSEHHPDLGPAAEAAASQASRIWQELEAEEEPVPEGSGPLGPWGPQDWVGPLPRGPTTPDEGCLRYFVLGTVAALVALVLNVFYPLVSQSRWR
Procedure, shortened: (§1)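 HEK293T lysate, 495 µg per sample in Tris/CHAPS/IGEPAL buffer with protease inhibitors, was treated in triplicate with fragment at 200 µM or vehicle for 3 h and then with Biotin-Ahx-Ub-VS at 0.5 µM final for 1 h. Labelled DUBs were NeutrAvidin-enriched, digested with LysC and trypsin, and run by diaPASEF LC-MS/MS. Spectronaut label-free quantities were global-median-normalised, and values are average log2 fragment/vehicle ratios by unpaired t-test on proteins with ≥2 unique peptides.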

[2] = target: T2, USP22 (UniProt Q9UPT9)
T2 sequence (whole entry): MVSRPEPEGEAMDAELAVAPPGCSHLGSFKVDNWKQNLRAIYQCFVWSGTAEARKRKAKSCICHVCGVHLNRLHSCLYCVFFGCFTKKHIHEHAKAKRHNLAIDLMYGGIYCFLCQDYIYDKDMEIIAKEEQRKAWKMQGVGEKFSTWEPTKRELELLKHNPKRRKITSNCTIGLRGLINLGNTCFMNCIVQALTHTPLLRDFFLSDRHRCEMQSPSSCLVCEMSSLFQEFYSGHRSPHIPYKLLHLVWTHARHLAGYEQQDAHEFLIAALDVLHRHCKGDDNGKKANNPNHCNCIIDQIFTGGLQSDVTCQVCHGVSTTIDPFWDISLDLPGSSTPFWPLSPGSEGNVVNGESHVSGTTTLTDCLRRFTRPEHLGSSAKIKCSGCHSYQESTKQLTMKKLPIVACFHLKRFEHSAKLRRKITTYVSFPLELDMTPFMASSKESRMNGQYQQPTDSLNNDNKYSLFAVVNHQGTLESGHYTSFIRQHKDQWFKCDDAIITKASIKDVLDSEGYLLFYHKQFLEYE
Procedure, shortened: as §1

[3] = target: USP24 (UniProt Q9UPU5)
USP24, sequence (Q9UPU5 whole entry): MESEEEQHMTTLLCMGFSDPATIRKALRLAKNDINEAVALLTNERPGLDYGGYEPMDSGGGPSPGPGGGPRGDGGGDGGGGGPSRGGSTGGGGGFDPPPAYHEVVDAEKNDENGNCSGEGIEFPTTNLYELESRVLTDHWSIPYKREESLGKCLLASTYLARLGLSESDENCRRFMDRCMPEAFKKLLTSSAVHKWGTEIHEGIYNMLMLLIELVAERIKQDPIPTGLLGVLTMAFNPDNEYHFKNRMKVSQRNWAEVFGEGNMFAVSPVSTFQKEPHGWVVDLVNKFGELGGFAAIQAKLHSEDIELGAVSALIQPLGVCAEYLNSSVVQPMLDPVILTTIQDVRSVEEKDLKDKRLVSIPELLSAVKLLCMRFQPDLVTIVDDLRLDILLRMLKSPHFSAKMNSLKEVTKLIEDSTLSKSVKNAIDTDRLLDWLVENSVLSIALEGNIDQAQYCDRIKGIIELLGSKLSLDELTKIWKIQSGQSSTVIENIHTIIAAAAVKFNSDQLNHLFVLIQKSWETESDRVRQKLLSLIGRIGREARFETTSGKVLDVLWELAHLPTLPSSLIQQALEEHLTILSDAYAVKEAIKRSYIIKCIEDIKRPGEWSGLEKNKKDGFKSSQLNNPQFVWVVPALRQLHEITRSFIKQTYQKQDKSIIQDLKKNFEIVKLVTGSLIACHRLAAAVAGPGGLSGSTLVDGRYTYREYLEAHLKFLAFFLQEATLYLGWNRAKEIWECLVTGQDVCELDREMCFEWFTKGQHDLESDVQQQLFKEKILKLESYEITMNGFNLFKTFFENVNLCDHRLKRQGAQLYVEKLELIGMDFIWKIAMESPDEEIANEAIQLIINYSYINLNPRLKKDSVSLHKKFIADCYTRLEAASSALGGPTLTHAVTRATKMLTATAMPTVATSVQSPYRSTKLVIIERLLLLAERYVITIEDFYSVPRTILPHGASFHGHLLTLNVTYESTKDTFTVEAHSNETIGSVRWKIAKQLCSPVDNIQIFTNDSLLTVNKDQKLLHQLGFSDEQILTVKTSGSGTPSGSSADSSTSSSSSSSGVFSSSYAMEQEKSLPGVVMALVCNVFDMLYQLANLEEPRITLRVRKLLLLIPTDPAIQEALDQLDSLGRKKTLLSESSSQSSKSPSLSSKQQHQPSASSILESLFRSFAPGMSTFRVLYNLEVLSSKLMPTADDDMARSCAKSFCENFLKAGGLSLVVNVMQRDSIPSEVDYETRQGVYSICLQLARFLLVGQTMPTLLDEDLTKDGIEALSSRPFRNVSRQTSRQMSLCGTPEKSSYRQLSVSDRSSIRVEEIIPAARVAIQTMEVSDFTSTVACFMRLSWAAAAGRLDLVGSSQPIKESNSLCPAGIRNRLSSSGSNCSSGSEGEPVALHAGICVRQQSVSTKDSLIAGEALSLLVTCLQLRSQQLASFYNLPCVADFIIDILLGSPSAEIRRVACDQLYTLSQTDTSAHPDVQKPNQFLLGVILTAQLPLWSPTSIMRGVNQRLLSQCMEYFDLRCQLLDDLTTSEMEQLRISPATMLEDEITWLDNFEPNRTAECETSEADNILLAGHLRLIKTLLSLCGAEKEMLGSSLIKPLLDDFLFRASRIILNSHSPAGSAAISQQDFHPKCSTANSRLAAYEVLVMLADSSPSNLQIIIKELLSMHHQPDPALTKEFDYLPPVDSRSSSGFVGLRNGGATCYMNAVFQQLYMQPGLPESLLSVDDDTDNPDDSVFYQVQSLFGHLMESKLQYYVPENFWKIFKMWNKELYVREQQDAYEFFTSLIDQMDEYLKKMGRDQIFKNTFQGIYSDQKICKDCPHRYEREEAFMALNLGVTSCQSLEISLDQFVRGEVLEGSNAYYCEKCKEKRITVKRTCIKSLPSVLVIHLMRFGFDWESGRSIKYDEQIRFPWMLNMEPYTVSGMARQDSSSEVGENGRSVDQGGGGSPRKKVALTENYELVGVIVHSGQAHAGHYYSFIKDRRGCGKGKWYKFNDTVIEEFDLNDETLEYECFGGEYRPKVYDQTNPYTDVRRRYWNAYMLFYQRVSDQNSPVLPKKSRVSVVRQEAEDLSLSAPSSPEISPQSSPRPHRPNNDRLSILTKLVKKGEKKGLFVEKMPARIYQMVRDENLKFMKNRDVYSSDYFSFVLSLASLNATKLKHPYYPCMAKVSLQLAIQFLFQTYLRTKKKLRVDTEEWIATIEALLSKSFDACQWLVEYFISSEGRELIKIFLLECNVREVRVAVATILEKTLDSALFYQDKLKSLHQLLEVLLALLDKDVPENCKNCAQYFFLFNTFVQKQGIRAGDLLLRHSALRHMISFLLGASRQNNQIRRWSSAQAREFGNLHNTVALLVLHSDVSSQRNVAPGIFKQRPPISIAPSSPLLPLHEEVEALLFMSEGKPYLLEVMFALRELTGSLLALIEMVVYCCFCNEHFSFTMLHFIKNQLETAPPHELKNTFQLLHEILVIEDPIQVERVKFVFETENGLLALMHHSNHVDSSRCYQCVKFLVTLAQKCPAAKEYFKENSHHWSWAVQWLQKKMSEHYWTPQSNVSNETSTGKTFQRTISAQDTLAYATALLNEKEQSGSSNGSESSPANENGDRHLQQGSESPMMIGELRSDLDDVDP
Procedure, shortened: as §1

[4] = target: T3, USP25 (UniProt Q9UHP3)
T3 sequence (whole entry): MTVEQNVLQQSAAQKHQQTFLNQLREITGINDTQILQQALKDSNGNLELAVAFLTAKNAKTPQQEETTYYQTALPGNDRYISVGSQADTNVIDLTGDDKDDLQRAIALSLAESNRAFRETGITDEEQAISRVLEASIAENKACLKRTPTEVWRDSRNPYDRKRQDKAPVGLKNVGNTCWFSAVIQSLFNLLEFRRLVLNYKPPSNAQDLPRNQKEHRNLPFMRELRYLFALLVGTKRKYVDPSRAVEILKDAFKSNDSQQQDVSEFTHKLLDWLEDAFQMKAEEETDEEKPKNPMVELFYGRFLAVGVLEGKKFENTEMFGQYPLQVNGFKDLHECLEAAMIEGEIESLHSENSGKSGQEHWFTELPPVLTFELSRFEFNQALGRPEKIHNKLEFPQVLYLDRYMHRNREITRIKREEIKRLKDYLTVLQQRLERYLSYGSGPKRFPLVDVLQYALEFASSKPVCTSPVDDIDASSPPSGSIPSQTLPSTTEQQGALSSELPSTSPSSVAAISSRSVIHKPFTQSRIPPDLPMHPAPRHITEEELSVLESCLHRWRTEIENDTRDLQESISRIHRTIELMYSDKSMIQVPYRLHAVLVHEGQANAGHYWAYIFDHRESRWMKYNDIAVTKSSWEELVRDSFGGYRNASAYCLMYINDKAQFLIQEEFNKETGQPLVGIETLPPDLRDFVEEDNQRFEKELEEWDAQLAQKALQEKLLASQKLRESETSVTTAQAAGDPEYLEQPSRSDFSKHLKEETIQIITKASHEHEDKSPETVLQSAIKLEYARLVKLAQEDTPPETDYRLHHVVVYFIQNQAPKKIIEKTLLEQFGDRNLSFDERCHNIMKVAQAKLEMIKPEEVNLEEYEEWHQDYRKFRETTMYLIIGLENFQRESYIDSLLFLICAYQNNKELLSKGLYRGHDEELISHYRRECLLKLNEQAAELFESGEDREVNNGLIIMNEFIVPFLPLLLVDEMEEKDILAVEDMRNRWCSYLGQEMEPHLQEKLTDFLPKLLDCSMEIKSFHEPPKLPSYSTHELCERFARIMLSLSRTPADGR
Procedure, shortened: as §1

[5] = target: T4, USP28 (UniProt Q96RU2)
T4 sequence (whole entry): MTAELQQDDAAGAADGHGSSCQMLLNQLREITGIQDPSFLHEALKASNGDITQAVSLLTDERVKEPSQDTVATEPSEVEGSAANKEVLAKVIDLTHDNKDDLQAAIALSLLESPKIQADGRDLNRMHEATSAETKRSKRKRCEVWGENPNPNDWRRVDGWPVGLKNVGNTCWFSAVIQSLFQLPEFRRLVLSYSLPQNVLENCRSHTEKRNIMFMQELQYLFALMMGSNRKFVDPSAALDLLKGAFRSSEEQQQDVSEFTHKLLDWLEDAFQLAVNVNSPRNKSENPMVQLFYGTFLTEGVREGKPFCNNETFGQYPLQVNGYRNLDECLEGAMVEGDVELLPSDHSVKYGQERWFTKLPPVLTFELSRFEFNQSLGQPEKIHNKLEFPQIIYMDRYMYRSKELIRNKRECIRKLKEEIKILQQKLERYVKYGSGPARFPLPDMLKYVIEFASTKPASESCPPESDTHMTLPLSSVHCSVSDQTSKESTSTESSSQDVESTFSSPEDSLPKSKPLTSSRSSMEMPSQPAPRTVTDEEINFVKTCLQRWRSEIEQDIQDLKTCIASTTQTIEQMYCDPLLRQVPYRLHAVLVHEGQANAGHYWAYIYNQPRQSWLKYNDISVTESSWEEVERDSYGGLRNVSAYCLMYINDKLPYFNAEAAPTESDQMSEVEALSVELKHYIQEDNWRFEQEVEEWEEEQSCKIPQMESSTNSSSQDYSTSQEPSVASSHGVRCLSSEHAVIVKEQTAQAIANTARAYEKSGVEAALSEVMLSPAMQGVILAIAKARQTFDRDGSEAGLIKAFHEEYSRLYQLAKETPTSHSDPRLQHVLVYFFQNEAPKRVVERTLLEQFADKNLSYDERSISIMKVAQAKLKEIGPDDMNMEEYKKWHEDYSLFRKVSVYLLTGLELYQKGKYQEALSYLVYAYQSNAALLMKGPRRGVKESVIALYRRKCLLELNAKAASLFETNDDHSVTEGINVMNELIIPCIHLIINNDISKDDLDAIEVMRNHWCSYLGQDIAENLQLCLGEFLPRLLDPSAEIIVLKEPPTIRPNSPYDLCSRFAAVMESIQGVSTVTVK
Procedure, shortened: as §1

Measured: log2 ratio of Biotin-Ahx-Ub-VS probe labelling

C#Cc1cccc(NC(=O)CCl)c1
inactive: [1] -0.38 | [2] -0.379 | [3] -0.837 | [4] -0.804 | [5] -0.906
